Experimental findings from the OligoGym collection are described below.
Also: reference of the scale not given here.

For the first experiment, the target named is KIAA0101. As to the kind of experiment: pooled miR-30 sensor sort-seq; sequence = guide strand. The following applies: shRNA.
With TTACATTCTAGAATACCAGGGT, the sensor-assay potency score (higher = more potent) is 1.19.

As for ATTTGTGTGATCAGGTTGCAAA, the sensor-assay potency score (higher = more potent) is -1.36. Turning to TTCCTTTTTGCCACTTGGGAGT, the sensor-assay potency score (higher = more potent) is -1.06. The sequence TTTTTCAGAATCTTTAGGGGAC showed a sensor-assay potency score (higher = more potent) of 0.436. As to TTCTTTTTCATCATTTGTGTGA, the sensor-assay potency score (higher = more potent) is -0.441. Still for that read-out and setting: under TTCAGGAATCTGATTCTCTTTT stands -0.732.

Take TTATTTTCAGCTTTCCTCGATG: the sensor-assay potency score (higher = more potent) is -0.0942. TTCATCATTTGTGTGATCAGGT registered a sensor-assay potency score (higher = more potent) of 1.01. Still for that read-out and setting: under TTCCTAAGCCACTGCTTCCTGC stands -1.25; under TTTGCTTTTCCTAAGCCACTGC, 0.846.

The target in a further experiment is KIAA0319. The experiment is described as above. The following applies: shRNA.
Sequence AAATGTATAATCTCCTTCCTGC registered a sensor-assay potency score (higher = more potent) of 0.3. The same measure, in the same setting: under TTCACCTTGGTAGTCTGTGGGG stands -0.629; under TACATAAAACACAATCACGGTG, -0.47. Same read-out and setting: for TTTATTTCTATTAACAAGCATC the value was -1.13; for TTCAGCAGCTTTGAGAACCTTG, -0.33. The same measure, in the same setting: for TTATAATTAGGTTATCTCCAGC the value was -0.767; for TTCACTAGAAACAGTGACTTTG, -0.766. In turn, TAAAACACAATCACGGTGCTGA had a sensor-assay potency score (higher = more potent) of 1.15.

For the sequence TTTCACTAGAAACAGTGACTTT, the sensor-assay potency score (higher = more potent) was -0.974. In the case of TTCTCTTCTATGAAGGGCCCGT, the sensor-assay potency score (higher = more potent) is -0.659. Same read-out and setting: for TTATGGTGTGATTTGGTCCTGC the value was 0.156; for TAAGAGTTTGCTTGTGTCCTTG, 0.184.

The next experiment addresses KIAA0368. Described as above. The following applies: shRNA.
As to TTGAATTTGTATTTGTACCAAA, the sensor-assay potency score (higher = more potent) is -0.672.

In the case of TTTTCTTGCTCTGTCGCCCGGA, the sensor-assay potency score (higher = more potent) came to 0.627. Take TTTTGTAGTCTTTATAAGCTGT: the sensor-assay potency score (higher = more potent) was -0.31. Same read-out and setting: for TTGAATAGCAAGTCGAGTCTCA the value was 0.314; for TTTGATGCAACATCTTGGCTAA, 0.354. In turn, TTTAACTTGACTCTTGTACTGA had a sensor-assay potency score (higher = more potent) of 0.641.

As to TTCTGTAGCACTCTGAATGAGT, the sensor-assay potency score (higher = more potent) is -0.327. Still for that read-out and setting: under TTAACTTGACTCTTGTACTGAC stands 0.576; under TATTCTGTAATTGTTCATCTGT, 0.659.

Take TTGTATTTGACATTCTCTTTGC: the sensor-assay potency score (higher = more potent) was -0.267.

On to TTTATTTAAAATCACATCCAAC, for which the sensor-assay potency score (higher = more potent) is -1.25. Still for that read-out and setting: under TTCTGAATCACACTGTTCCGAT stands -0.203.

The next experiment has as its target KIAA0564. The description is as above. The following applies: shRNA.
Sequence TTTGCCAGAACAATCATCCTAA gave a sensor-assay potency score (higher = more potent) of 0.448. In the case of TAAACATATATCTTTAACCATG, the sensor-assay potency score (higher = more potent) was -1.59. With TTGAATATAACAACTTAAGTTG, the sensor-assay potency score (higher = more potent) was -0.73. Still for that read-out and setting: for TTTTTTTCTAATGCTGACCTAG the value was -0.423; for TCTTTGTAGAACACCAGCCAGT, -0.952.
